Experimental data: PubChem BioAssay (NCATS)
Inconclusive results are not listed. The source made the active and inactive calls. The call rests on the fitted dose curve; in most records, active means well fitted curve in the direction sought with a large enough effect; inconclusive means small, poorly fitted or top-dose-only effect, or another doubt; inactive means no such curve, though single readings can be large; an effect the other way counts as inactive or inconclusive.

Assays:
[1] = test system: HEK293; assay: Cytotoxic Profiling of Annotated Libraries Using Quantitative High-Throughput Screening (AID 1296008); conditions: Five cell lines viability, CellTiter-Glo ATP luminescence, 48-72 h; max response: active compounds read low; further: nearly all actives have a fitted effect of over 60% in size
Procedure, shortened: (§1)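 Compounds were pin-transferred onto cells and incubated 48 or 72 hr at 37 degree Celsius, 95% humidity. CellTiter-Glo was added, plates sat 10 min at room temperature, then ATP-coupled luminescence was imaged as the viability read-out.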

[2] = test system: HaCat; assay: as above; conditions: Five cell lines viability, CellTiter-Glo ATP luminescence, 48-72 h; max response: active compounds read low
Procedure, shortened: as §1

[3] = test system: KB-3-1; assay: as above; conditions: Five cell lines viability, CellTiter-Glo ATP luminescence, 48-72 h; max response: active compounds read low
Procedure, shortened: as §1

[4] = test system: NIH3T3; assay: as above; conditions: Five cell lines viability, CellTiter-Glo ATP luminescence, 48-72 h; max response: active compounds read low
Procedure, shortened: as §1

[5] = test system: C33A; assay: Primary qHTS to identify gynecologic anti-cancer compounds using libraries of approved drugs and bioactive compounds (AID 1345084); conditions: Gynecologic cancer cell panel viability, ATPlite luminescence, 48 h; series mostly up to 57.5 µM; further: nearly all actives have a fitted effect of over 55% in size
Procedure, shortened: (§2)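 Measured: luminescence after ATPlite addition (15 min, RT). Exposure: 48 h, 37 C, 5% CO2.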

[6] = test system: Es-2; assay: as above; conditions: Gynecologic cancer cell panel viability, ATPlite luminescence, 48 h; series mostly up to 57.5 µM
Procedure, shortened: as §2

[7] = test system: CAOV3; assay: as above; conditions: Gynecologic cancer cell panel viability, ATPlite luminescence, 48 h; series mostly up to 57.5 µM
Procedure, shortened: as §2

[8] = test system: CASKI; assay: as above; conditions: Gynecologic cancer cell panel viability, ATPlite luminescence, 48 h; series mostly up to 57.5 µM
Procedure, shortened: as §2

[9] = test system: HeLa; assay: as above; conditions: Gynecologic cancer cell panel viability, ATPlite luminescence, 48 h; series mostly up to 57.5 µM
Procedure, shortened: as §2

[10] = test system: Hek293T; assay: as above; conditions: Gynecologic cancer cell panel viability, ATPlite luminescence, 48 h, control line for the selectivity index; series mostly up to 57.5 µM
Procedure, shortened: as §2

[11] = test system: JEG-3; assay: as above; conditions: Gynecologic cancer cell panel viability, ATPlite luminescence, 48 h; series mostly up to 57.5 µM
Procedure, shortened: as §2
On the % scale 0 is the no-effect control and ±100 the full control effect; potency means the concentration at half of the fitted maximal effect.

O=C(c1cn(Cc2cncn2Cc2ccc(Br)cc2)cc1-c1cccc2ccccc12)N1CCOCC1
active: Potency [1] 580 nM | Potency [2] 5800 nM | Potency [3] 11600 nM | Potency [4] 7310 nM
inactive: Potency [5] | Potency [6]

CN[C@H](C(=O)N[C@H](C(=O)N(C)[C@H](/C=C(\C)C(=O)O)C(C)C)C(C)(C)C)C(C)(C)c1ccccc1
inactive: max response [2] -1.54% | max response [4] -50.4% | Potency [7]
active: Potency [1] 7.3 nM | Potency [3] 4.6 nM

CC1CCC2C(C)(C)[C@@H](O)CC[C@]2(C)C12Cc1c(O)cc3c(c1O2)CN(C(CCC(=O)O)C(=O)O)C3=O (stereo not given in full)
inactive: max response [1] -4.16% | max response [2] 3.85% | outcome [3] | max response [4] -1.29% | Potency [5] | Potency [8] | Potency [6] | Potency [9] | Potency [10] | Potency [11]

CN(c1ccccc1CNc1nc(Nc2ccc3c(c2)CC(=O)N3)ncc1C(F)(F)F)S(C)(=O)=O
active: Potency [1] 2310 nM | Potency [2] 8200 nM | Potency [3] 6510 nM | Potency [4] 5800 nM | Potency [5] 6310 nM | Potency [6] 20000 nM | Potency [9] 15800 nM

O=C(CCc1nnc2n(Cc3ccc(Cl)cc3)c(=O)c3ccccc3n12)NCCC1=CCCCC1
inactive: max response [1] -12.9% | max response [2] 3.41% | max response [3] -11.9% | max response [4] 1.28% | Potency [5] | Potency [8] | Potency [6] | Potency [9] | Potency [10] | Potency [11]

CC(C)(C)c1ccc(S(=O)(=O)NCc2ccc(C(=O)Nc3cccnc3)cc2)cc1
active: Potency [1] 326 nM | Potency [2] 6510 nM | Potency [3] 731 nM | Potency [4] 3660 nM | Potency [5] 7940 nM | Potency [6] 3550 nM | Potency [9] 1780 nM | Potency [11] 2240 nM

CCOC(=O)C(CCc1ccccc1)NC1CSC(c2cccs2)CN(CC(=O)O)C1=O (stereo not given)
inactive: max response [1] -2.54% | max response [2] 1.02% | outcome [3] | max response [4] -0.887% | Potency [5] | Potency [8] | Potency [6] | Potency [9] | Potency [10] | Potency [11]

COc1ccc(/C=C/C(=O)O[C@@H]2[C@@H](O)[C@H](C)O[C@@H](O[C@H]3[C@@H]4C=CO[C@@H](O[C@H]5O[C@@H](CO)[C@H](O)[C@@H](O)[C@@H]5O)[C@@H]4[C@@]4(CO)O[C@@H]34)[C@@H]2OC(C)=O)cc1
inactive: max response [1] 0.0012% | max response [2] 3.75% | max response [3] 9.04% | max response [4] 1.61% | Potency [5] | Potency [6] | Potency [9] | Potency [10] | Potency [11]

C=CC(C)(O)CC/C=C(\C)C(=O)OC1C(O)C(CO)OC(OC(=O)C23CCC(C)(C)CC2C2=CCC4C5(C)CCC(OC6OC(COC7OCC(OC(C)=O)C(O)C7OC7OC(COC(C)=O)C(O)C(O)C7O)C(O)C(O)C6O)C(C)(C)C5CCC4(C)C2(C)C(O)C3O)C1OC1OCC(OC2OCC(O)C(OC3OCC(O)C(O)C3O)C2O)C(O)C1O (stereo not given)
inactive: max response [1] -3.37% | max response [2] -19.8% | max response [3] 4.25% | max response [4] -2.07% | activity change, negative = cytotoxicity [5] 7.05% [at 6.55 µM] | activity change, negative = cytotoxicity [8] -3.55% [at 6.55 µM] | activity change, negative = cytotoxicity [6] 1.1% [at 6.55 µM] | activity change, negative = cytotoxicity [9] 16.6% [at 6.55 µM] | activity change, negative = cytotoxicity [10] 1.48% [at 6.55 µM] | activity change, negative = cytotoxicity [11] -3.21% [at 6.55 µM]

C=CC(=O)Nc1cc(Nc2nccc(-c3c[nH]c4ccccc34)n2)c(OC)cc1N(C)CCN(C)C
active: Potency [1] 5170 nM | Potency [2] 36.6 nM | Potency [3] 8200 nM | Potency [4] 14600 nM | Potency [7] 28200 nM | Potency [8] 28200 nM | Potency [6] 20000 nM | Potency [9] 15800 nM

COc1cc2ncnc(Nc3ccc(F)c(Cl)c3)c2cc1NC(=O)/C=C/CN1CCCCC1
active: Potency [1] 7310 nM | Potency [2] 41.1 nM | Potency [3] 13000 nM | Potency [4] 16400 nM | Potency [7] 22400 nM

C[C@@H]1[C@H]2[C@H](O[C@@H]3O[C@H](CO)[C@@H](O)[C@H](O)[C@H]3O)OC=C(C(=O)O)[C@H]2C[C@@H]1O
inactive: max response [1] -5.11% | max response [2] -4.56% | max response [3] -0.849% | max response [4] -4.16% | Potency [5] | Potency [8] | Potency [6] | Potency [9] | Potency [10] | Potency [11]

CC1=C(/C=C/C(C)=C\C=C\C(C)=C/C(=O)O)C(C)(C)CCC1
inactive: max response [1] 0.159% | max response [2] -22.2% | outcome [3] | max response [4] 0.69% | Potency [5] | Potency [8] | Potency [6] | Potency [9] | Potency [10] | Potency [11]

Cc1onc(C(=O)N2CCN(C(c3ccc(Cl)cc3)c3ccc(Cl)cc3)CC2)c1[N+](=O)[O-]
active: Potency [1] 820 nM | Potency [4] 731 nM | Potency [7] 2240 nM | Potency [6] 1000 nM
inactive: max response [2] 0.662% | max response [3] -21.9% | Potency [8] | Potency [9] | Potency [10]

CC1COC(Nc2ccc3ncnc(Nc4ccc(OCc5nccs5)c(Cl)c4)c3c2)=N1 (stereo not given)
active: Potency [1] 11600 nM | Potency [2] 1840 nM
inactive: max response [3] -8.52% | max response [4] 3.7% | Potency [5] | Potency [6] | Potency [9] | Potency [11]

CCCCNc1ncc2c(-c3ccc(F)cc3)nn(CC3CCC(N)CC3)c2n1 (stereo not given)
inactive: max response [1] -110%
active: Potency [2] 10000 nM | Potency [3] 2820 nM | Potency [4] 6320 nM | Potency [5] 11200 nM | Potency [8] 10000 nM | Potency [9] 10000 nM

O=C(CSc1nc2c(c(=O)n1-c1ccccc1)SCC2)Nc1ccc(-c2ccccc2)cn1
inactive: max response [2] -7.15%
active: Potency [1] 41.1 nM | Potency [3] 46.1 nM | Potency [4] 58 nM | Potency [6] 224 nM | Potency [9] 158 nM

Nc1ccc(-c2cccc3c(=O)cc(N4CCOCC4)oc23)cc1
inactive: Potency [11]
active: Potency [1] 7310 nM | Potency [2] 6510 nM | Potency [3] 20600 nM | Potency [4] 8200 nM | Potency [8] 12600 nM

CS(=O)(=O)N(CC(=O)NCC1CC1)c1cc(C(F)(F)F)ccc1Cl
inactive: max response [1] 0.809% | max response [2] -2.56% | max response [3] 5.98% | max response [4] -6.39% | Potency [7] | Potency [6] | Potency [9] | Potency [10] | Potency [11]

COc1cc2c(cc1OC)-c1[nH]nc(Nc3cccc(F)c3)c1C2
active: Potency [1] 130 nM | Potency [2] 73.1 nM | Potency [3] 164 nM | Potency [4] 731 nM | Potency [8] 891 nM | Potency [6] 1410 nM | Potency [9] 562 nM

COc1cc(N2CCOCC2)ccc1Nc1ncc(Cl)c(Nc2ccccc2NS(C)(=O)=O)n1
active: Potency [1] 1840 nM | Potency [2] 4610 nM | Potency [3] 2310 nM | Potency [4] 6510 nM | Potency [7] 3550 nM | Potency [8] 8910 nM | Potency [9] 3160 nM

CC1(CCOC2OC(CO)C(O)C(O)C2O)CCC23OC2(C1)C(O)CC1C(C)(C(=O)O)CCCC13C (stereo not given)
inactive: max response [1] -6.41% | max response [2] 3.2% | max response [3] 8.97% | max response [4] 0.419% | Potency [7] | Potency [8] | Potency [6] | Potency [9] | Potency [10] | Potency [11]

CCC(C)C(=O)OC1CC(O)C23C4OCC5(C(O)CC2C1(C)C(O)O4)C3C(=O)C(O)C1(C)C(O)(c2ccoc2)CC2OC251 (stereo not given)
active: Potency [1] 1720 nM | Potency [2] 4850 nM | Potency [3] 968 nM | Potency [4] 3060 nM | Potency [7] 3980 nM | Potency [6] 8910 nM
inactive: Potency [8] | Potency [11]

COc1cccc(Nc2ncnn3ccc(CN4CC[C@@H](N)[C@H](O)C4)c23)c1
active: Potency [1] 13000 nM | Potency [2] 5.8 nM | Potency [4] 517 nM
inactive: max response [3] -14.7% | Potency [8] | Potency [6] | Potency [9] | Potency [11]

COC(=O)N1CCC(n2ncc3c(N4CCOCC4)nc(-c4ccc(NC(=O)Nc5ccc(CO)cc5)cc4)nc32)CC1
active: Potency [1] 58 nM | Potency [2] 3660 nM | Potency [3] 231 nM | Potency [4] 1460 nM | Potency [8] 1120 nM | Potency [6] 1000 nM | Potency [9] 2510 nM | Potency [10] 282 nM | Potency [11] 15800 nM

Cc1cc(Nc2ncc3cc(-c4c(Cl)cccc4Cl)c(=O)n(C)c3n2)ccc1F
active: Potency [1] 2310 nM | Potency [2] 5800 nM | Potency [3] 2590 nM | Potency [4] 1460 nM | Potency [7] 3160 nM | Potency [6] 7940 nM | Potency [9] 3550 nM

CNC(=O)c1ccccc1Nc1nc(Nc2ccc(N3CCNCC3)cc2)ncc1Cl
active: Potency [1] 65.1 nM | Potency [2] 9.2 nM | Potency [3] 25.9 nM | Potency [4] 82 nM | Potency [8] 355 nM | Potency [6] 2240 nM | Potency [9] 39.8 nM | Potency [10] 631 nM

COc1cc2c(cc1OC)[C@@H]1[C@H](O)[C@@H](OC)C=C3CCN(C2)[C@H]31
inactive: max response [2] -24.8% | Potency [9] | Potency [11]
active: Potency [1] 4530 nM | Potency [3] 7180 nM | Potency [4] 3600 nM

COc1cc2c(cc1O)CC[C@H]1[C@@H]2CC[C@]2(C)[C@H](O)CC[C@@H]12
active: Potency [1] 1030 nM | Potency [2] 580 nM | Potency [3] 1640 nM | Potency [4] 820 nM | Potency [6] 3980 nM | Potency [9] 3160 nM

CC(=O)O[C@H]1CC(C)(C)CC2[C@@]13[C@H](O)C[C@]1(C)[C@@]2(CCC2[C@@]4(C)CC[C@H](O[C@@H]5OC[C@H](O[C@@H]6O[C@H](CO)[C@@H](O)[C@H](O)[C@H]6O[C@@H]6OC[C@@H](O)[C@H](O)[C@H]6O)[C@H](O)[C@H]5O[C@@H]5O[C@H](CO)[C@@H](O)[C@H](O)[C@H]5O)C(C)(C)C4CC[C@]21C)O[C@@H]3O (stereo not given in full)
inactive: max response [3] -24.8% | activity change, negative = cytotoxicity [9] -7.2% [at 11.6 µM]
active: Potency [1] 1950 nM | Potency [2] 3480 nM | Potency [4] 2760 nM | Potency [11] 2820 nM
